Measurements reported in PubChem BioAssay AID2253 (Southern Research Specialized Biocontainment Screening …, 2010).
In all, about 2,200 compounds went through this assay and about 1,300 (59%) were called active. No rule for the calls is given here. So high a share suggests a set chosen from earlier hits. Not all results are given here. Entries that show only a call come without a potency. Potency and affinity values are given separately.

Assay: THP-1 cell cytotoxicity, dose response, cytotoxicity control for Salmonella PhoP regulon inhibitors, S. typhimurium screen hits (AID 2253)
Conditions: THP-1 viability, CellTiter-Glo luminescence, 72 h; series mostly up to 50 µM

| Structure (SMILES) | outcome |
| --- | --- |
| CCOC(=O)c1c(NC(=O)Nc2ccc(C)cc2)sc2c1CCN(C)C2 | inactive |
| NC(=O)c1c(NC(=O)CN2C(=O)CCC2=O)sc2c1CCCCC2 | inactive |
| CC(C)(C)C1CCc2c(sc(NC(=O)c3cccs3)c2C(=O)N2CCCCC2)C1 (configuration not stated) | inactive |
| C=CCN=C(NC#N)SCc1ccccc1Cl | inactive |
| O=c1cc(-c2ccc([N+](=O)[O-])cc2)nc2cc(-c3ccc(Cl)cc3)[nH]n12 | inactive |
| N#Cc1ccc(COC(=O)c2ccc3c(=O)[nH]c(CN4CCOCC4)nc3c2)cc1 | inactive |
| COC(=O)c1ccc2c(=O)n(CCN3CCOCC3)c(SCC(=O)C(C)(C)C)nc2c1 | inactive |
| COc1ccc(CN2CCOCC2)cc1Br | inactive |
| CC(C)Cc1oc(C(=O)O)cc1CN1CCOCC1 | inactive |
| Cc1ccc(C(=O)Oc2cccc(NC(=O)c3cccs3)c2)cc1S(=O)(=O)N1CCOCC1 | inactive |
| CCOC(=O)c1c(C)[nH]c(C)c1C(=O)COC(=O)/C=C/c1cccc(F)c1 | inactive |
| Cc1ccc(OCC(=O)N2CCN(S(=O)(=O)c3ccccc3)CC2)c([N+](=O)[O-])n1 | inactive |
| CCOC(=O)C(/C=C(\C#N)C(=O)OCC)=C(/N)N1CCN(c2c(C)cccc2C)CC1 | inactive |
| Cc1ccccc1NC(=S)N(CCCN1CCOCC1)Cc1ccccn1 | inactive |
| Brc1ccc2nc3c(n2c1)CCCC3 | inactive |
| CCCCn1c(NCCO)nc2ccccc21 | inactive |
| Nc1ccc(C(=O)OCc2nc3ccccc3[nH]2)cc1 | inactive |
| COc1c(F)c(F)cc2c(=O)c(C(=O)O)cn(C3CC3)c12 | inactive |
| O=C(Cn1nc(C(F)(F)F)c2c1CCCCC2)N1CCOCC1 | inactive |
| CCCNC(=O)COC(=O)CCC(=O)c1ccc(F)cc1 | inactive |
| O=C(c1cc2ncc(Br)cn2n1)N1CCOCC1 | inactive |
| C(=N\N1CCN(C2c3ccccc3-c3ccccc32)CC1)/c1cccs1 | inactive |
| CCn1cc(C(=O)O)c(=O)c2cnc(N3CCN(C(=S)NC(=O)c4ccc(Cl)cc4)CC3)nc21 | inactive |
| CCOc1ccc(-c2noc(CCCC(N)=O)n2)cc1OC | inactive |

| Structure (SMILES) | outcome |
| --- | --- |
| COc1c(N2C[C@@H]3CCCN[C@@H]3C2)c(F)cc2c(=O)c(C(=O)O)cn(C3CC3)c12 | inactive |
| N/C(=N\OC(=O)Cc1ccc(Cl)cc1)c1cccnc1 | inactive |
| COc1cccc(N=Cc2c[nH][nH]c2=O)c1 | inactive |
| Cc1cc2ncn(C3CC(=O)N(Cc4ccc(N5CCCC5=O)cc4)C3=O)c2cc1C (configuration not stated) | inactive |
| CC(NC(=O)C1(C)CC1(Br)Br)C(C)(C)C (configuration not stated) | inactive |
| CN1/C(=C/C2CC(=O)N(c3cccc4ccccc34)C2=O)C(C)(C)c2ccccc21 (configuration not stated) | inactive |
| Cc1ccc(NC(=O)CCN2CCc3ccccc3C2)cc1 | inactive |
| O=C(OCCN1C(=O)c2ccccc2C1=O)c1ccc(S(=O)(=O)N2CCCCCC2)cc1 | inactive |
| C/C(=N\NC(=O)c1c(Cl)c(C)nn1C)c1cccc(NC(=O)COc2ccc(Cl)cc2)c1 | inactive |
| CCCCCC(=O)Nc1ccc2ccccc2c1 | inactive |
| O=S(=O)(NCc1ccccc1)c1cccc(S(=O)(=O)N2CCOCC2)c1 | inactive |
| O=C(Nc1ccc2oc(-c3ccc(Cl)c(Cl)c3)nc2c1)c1ncn[nH]1 | inactive |
| Nc1nc(N)nc(-c2ccccc2)n1 | inactive |
| Nc1cc(N)cc(-c2nc3ccccc3[nH]2)c1 | inactive |
| O=C(O)CCc1nn2c3ccccc3n(CCN3CCCCC3)c2nc1=O | inactive |
| COc1ccc(OCCSc2nnc(-c3ccc(OC)cc3)n2N)cc1 | inactive |
| C=CCn1c(SCCOc2ccc(OC)cc2)nnc1C(C)NC(=O)c1ccc(OC)cc1 (configuration not stated) | inactive |
| COC(=O)c1ccc(COC(=O)c2ccccn2)cc1 | inactive |
| CC(O)c1ccc(OCCN(C)c2ccccn2)cc1 (configuration not stated) | inactive |
| Cc1ccc(-n2ncc3c(N4CCN(c5ccccc5)CC4)ncnc32)c(C)c1 | inactive |
| COc1cc(NC(=O)CSc2nnnn2Cc2ccc3c(c2)OCO3)cc(OC)c1 | inactive |
| c1ccc(-c2cnn3nnnc3n2)cc1 | inactive |
| CCc1c(C)c2cc(Cl)c(O)c(CN(C)C)c2oc1=O | inactive |
| O=C(CCN1C(=O)c2ccccc2S1(=O)=O)Nc1ccc2c(c1)OCCO2 | inactive |

| Structure (SMILES) | outcome |
| --- | --- |
| CC(=O)c1c(N2CCN(C(=O)C3CCCO3)CC2)nc(=S)n(-c2ccccc2)c1C (configuration not stated) | inactive |
| O=C(Nc1ccc(F)cc1)c1ccccc1F | inactive |
| COc1ccc(CCNC(=O)c2ccc(CN3CCOCC3)cc2)cc1 | inactive |
| O=C(CCN1C(=O)COc2ccccc21)NCCN1CCOCC1 | inactive |
| CC1(C)CC(=O)C(/C=N/c2ncccc2C(=O)O)=C(O)C1 | inactive |
| O=C(NC(CO)C(O)c1ccc([N+](=O)[O-])cc1)C(Cl)Cl (configuration not stated) | inactive |
| Cc1cc(-c2csc(N)n2)c(C)n1C | inactive |
| Cc1ccc(-n2c(C)cc(-c3csc(N)n3)c2C)cc1 | inactive |
| Cc1ccccc1NC(=O)c1ccc(-n2cncn2)nc1 | inactive |
| O=C1C(c2ccc(F)cc2)N(Cc2ccc3c(c2)OCO3)C(=O)CN1C1CCCCCC1 (configuration not stated) | inactive |
| Nc1ccc(Nc2ccccc2)c(Cl)c1 | inactive |
| C/C(=N\n1nnnc1Nc1ccccc1)c1ccc(N)cc1 | inactive |
| CCn1cc(C(=O)O)c(=O)c2cc(F)c(N3CCN(C(=S)NC(=O)c4ccccc4Cl)CC3)cc21 | inactive |
| COc1ccc(Cl)cc1-c1nc(SCC(N)=O)n[nH]1 | inactive |
| CSCCC(NC(=O)c1cccc(C)c1)C(=O)OCC(=O)NC(=O)c1cccn1C (configuration not stated) | inactive |
| COC(=O)c1sccc1NC(=O)c1cccnc1 | inactive |
| CC(=O)Nc1ccc(OC(=O)c2cccnc2)cc1 | inactive |
| Cc1cc(-c2csc(NC(=O)c3ccc(S(=O)(=O)N(C)C)cc3)n2)c(C)n1-c1ccccc1 | inactive |
| CC(=O)Nc1ccc(C(=O)Nc2nc(-c3cc(C)n(Cc4ccccc4)c3C)cs2)cc1 | inactive |
| O=C(/C=C/c1ccco1)N/C(=C\c1ccccc1)C(=O)NCCc1nc2ccccc2[nH]1 | inactive |
| Cc1ccc2c(CN3CCC(C)CC3)cc(=O)oc2c1 | inactive |
| N#Cc1nc(-c2ccco2)oc1NCCCN1CCOCC1 | inactive |
| N#CC1=C(N)SC(N)=C(C#N)C1c1ccc([N+](=O)[O-])cc1 | inactive |
| CC1CCCCN1CCNS(=O)(=O)c1ccc2c(c1)oc(=O)n2C (configuration not stated) | inactive |
